Most compounds without a hit are left out; they make up all but 12% or so of the library.
JMJD2A Tudor inh = blocks the human JMJD2A Tudor domain; actives 4.4% (n = 390,000); AlphaScreen JMJD2A-Tudor / H3K4me3 peptide binding; Potency, µM (titrated, usually from 114 µM), without a hit: at the highest dose activity change, negative = inhibition, usual class: inhibitors; also: % is scaled to controls: 0 for no effect and ±100 for the full control effect; nearly all actives have a fitted effect of over 50% in size
Target sequence (O75164 whole entry, looked up, the tested form may be a part): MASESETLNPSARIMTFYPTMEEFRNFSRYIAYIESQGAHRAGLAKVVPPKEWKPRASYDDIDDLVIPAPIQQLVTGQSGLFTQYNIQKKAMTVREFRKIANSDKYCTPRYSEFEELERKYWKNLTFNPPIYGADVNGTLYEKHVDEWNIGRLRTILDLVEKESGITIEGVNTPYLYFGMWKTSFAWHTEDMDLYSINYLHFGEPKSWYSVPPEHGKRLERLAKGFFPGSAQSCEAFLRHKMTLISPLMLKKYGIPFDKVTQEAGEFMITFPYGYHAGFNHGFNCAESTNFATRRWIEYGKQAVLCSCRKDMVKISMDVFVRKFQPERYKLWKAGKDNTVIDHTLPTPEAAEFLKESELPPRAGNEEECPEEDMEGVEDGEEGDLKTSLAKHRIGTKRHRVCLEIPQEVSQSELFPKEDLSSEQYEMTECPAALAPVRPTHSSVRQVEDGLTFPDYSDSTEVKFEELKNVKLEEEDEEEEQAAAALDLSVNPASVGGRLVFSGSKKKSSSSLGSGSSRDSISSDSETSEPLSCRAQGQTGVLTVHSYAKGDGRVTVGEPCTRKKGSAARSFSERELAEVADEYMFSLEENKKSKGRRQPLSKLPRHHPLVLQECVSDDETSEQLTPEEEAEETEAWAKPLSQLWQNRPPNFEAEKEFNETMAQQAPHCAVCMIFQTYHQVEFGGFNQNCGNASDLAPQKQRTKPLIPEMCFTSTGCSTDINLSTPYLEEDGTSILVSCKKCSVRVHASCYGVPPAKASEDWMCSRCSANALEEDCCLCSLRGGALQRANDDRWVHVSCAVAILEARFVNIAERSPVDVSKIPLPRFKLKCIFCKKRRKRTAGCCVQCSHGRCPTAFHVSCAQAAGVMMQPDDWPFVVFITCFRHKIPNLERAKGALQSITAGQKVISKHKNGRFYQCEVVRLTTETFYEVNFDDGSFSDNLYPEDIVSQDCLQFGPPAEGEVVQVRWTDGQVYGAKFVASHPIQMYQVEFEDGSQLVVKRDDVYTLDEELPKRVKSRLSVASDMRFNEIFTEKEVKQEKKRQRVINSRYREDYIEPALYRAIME
Sfp PPTase inh = blocks B. subtilis Sfp PPTase activity. Q9F4F7. Biochemical Sfp PPTase activity, qHTS. Potency, µM, without a hit: largest response in the series, negative = inhibition, usual class: inhibitors. actives 3.5% (n = 310,000);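 also: the enzyme is Sfp with the accession as filed and its product quenches rhodamine fluorescence; 0% = enzyme reaction without inhibitor and -100% = no enzyme wells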
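After 15 min at room temperature with compound, 15 nM Sfp received 5 uM rhodamine-CoA plus 12.5 uM BHQ-2-ybbR (50 mM Hepes pH 7.6, 10 mM MgCl2). Rate came from the fluorescence difference over 30 min, ex 525/em 598 nm.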
BAZ2B inh = inhibitors of human BAZ2B bromodomain; actives 4.4% (n = 360,000); AlphaScreen BAZ2B-H3K14Ac peptide displacement; Potency, µM (top dose mostly 114 µM), for inactives: at the top dose activity change, negative = inhibition, most hits filed as inhibitors; AID 504333; also: % is scaled to controls: 0 for no effect and ±100 for the full control effect; nearly all actives have a fitted effect of over 60% in size
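BAZ2B (50 nM) with biotin-H3(5-23)K14Ac peptide (50 nM) in PBS pH 7.4, 0.01% Tween-20, preformed 30 min, then compound 30 min at room temperature; top concentration 110uM. AlphaScreen streptavidin donor/nickel chelate acceptor beads (10 ug/mL final), 20 min dark, signal read.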
PLK1 PBD inh = blocks phosphopeptide binding to human PLK1 polo-box domain; AID 720504; P53350; Potency, µM, without a hit: max response, negative = inhibition, usual class: inhibitors; actives 2.8% (n = 360,000); Plk1 PBD binding of FITC phosphopeptide, fluorescence polarization; also: series mostly up to about 57 µM; % is scaled to controls: 0 for no effect and ±100 for the full control effect; nearly all actives have a fitted effect of over 65% in size
HP1b chromo inh = inhibitors of HP1-beta chromodomain binding to methylated histone tails; P83916; AlphaScreen HP1-beta / biotin-H3K9me3 peptide binding; Potency, µM (top dose mostly 114 µM), for the others: at the highest dose activity change, negative = inhibition, usual class: inhibitors; actives 0.56% (n = 390,000); AID 540317; also: nearly all actives have a fitted effect of over 70% in size
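Compound inhibition of the preformed complex between 50 nM HP1-beta and 50 nM biotinylated H3K9me3 peptide was read by AlphaScreen. Buffer was PBS pH 7.4 with 0.01% Tween-20. Incubations ran 30 min at room temperature, with 10 ug/mL donor/acceptor beads.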
G9a inh = G9a (human) methyltransferase inhibition; Q96KQ7; actives 8.8% (n = 350,000); Potency, µM (titrated, usually from 102 µM), for the others: top-dose activity, negative = inhibition, usual class: inhibitors; G9a H3K9 monomethylation, AlphaScreen, 2 h; also: % is scaled to controls: 0 for no effect and ±100 for the full control effect; nearly all actives have a fitted effect of over 75% in size
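G9a (20 nM) was preincubated 15 min with compound, then reacted 2 h at room temperature with 500 nM biotin-H3K9 peptide and 20 µM SAM. Monomethyl-H3K9 detected by AlphaScreen using anti-H3K9me1 antibody.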
Starred values were filed as active, the others as inactive; ? = inconclusive; nt = no result shown; [ ] = another dose, or the depositor's remark. Calls follow the shape of the dose curve; as a rule, active = well fitted curve in the direction sought with a large enough effect; inconclusive = small, poorly fitted or top-dose-only effect, or another doubt; inactive = no such curve, though single readings can be large; an effect the other way counts as inactive or inconclusive. Potency is read from the fitted curve at half-maximal effect.

SMILES	JMJD2A Tudor inh	Sfp PPTase inh	BAZ2B inh	PLK1 PBD inh	HP1b chromo inh	G9a inh
CC(C)=CCCC(C)CN1CCC(n2nccc2NC(=O)C2CCCC2)CC1 (stereo unspecified)	-16%	2%	10%	-10%	13%	12%
Cc1ccccc1-n1c(Cn2c(=O)sc3ccccc32)nnc1SCC(=O)Nc1nccs1	2%	13%	3%	-2%	52%	-4%[59 µM]
CCN(CC)C(=O)c1[nH]cnc1C(=O)NCC(=O)OCc1ccccc1	-17%	5%	-3%	-4%	54%	79µM*
CC(=O)[C@H]1[C@@H]2C(=O)N(c3cccc(Cl)c3)C(=O)[C@@H]2[C@H]2c3ccccc3C=CN21	?	?	?	?	2%	1.4µM*
COc1ccccc1Cc1c(C(C)(C)C)nc2ccc(C)cn12	nt	nt	nt	0%	nt	nt
COC(=O)CCC(=O)OC1(C)C(=O)C2=CN(Cc3ccccc3)C(c3ccc(OC)cc3)=CC2=C(Br)C1=O (stereo unspecified)	?	13%	nt	?	?	nt
CC(C)c1ccc(CN(Cc2ccco2)c2cnc(S(C)(=O)=O)nc2C(=O)Nc2ccccc2)cc1	?	nt	?	nt	4%	?
CC(C)n1c(SCC(=O)Nc2nncs2)nnc1-c1ccco1	56µM*	20µM*	50µM*	0%	-12%	nt
CN1CCN(C(c2cccc(C(F)(F)F)c2)c2nnnn2C(C)(C)C)CC1 (stereo unspecified)	1%	3%	14%	-7%	10%	?
O=C(COC(=O)c1ccc(F)cc1F)Nc1cccnc1Cl	5%	nt	-2%	2%	34%	35%[12.7 µM]
CC(=O)N1CCN(c2ccc(NC(=O)c3ccccc3Cl)cc2)CC1	?	6%	-1%	21µM*	7%	nt
O=C(O)/C=C/c1cn(-c2ccccc2)nc1-c1cccc([N+](=O)[O-])c1	-12%	11%	-34%	-9%	35%	?
CCOc1ccc(NC(=O)c2cn(-c3ccc(OCC)cc3)c(=O)c3cc(OC)c(OC)cc23)cc1	-18%[57.1 µM]	7%	-31%	-8%	29%	-32%
COc1ccc(NC2C=CS(=O)(=O)C2)c(OC)c1 (stereo unspecified)	-28%	79µM*	10%	-16%	7%	6%[2.33 µM]
COc1ccccc1Nc1nnc(SCc2cc(=O)n3ccsc3n2)s1	-23%	-15%	-17%	-12%	38%	?
O=C(COC(=O)c1ccc(Cl)cc1O)Nc1cccnc1Cl	-6%	13%	0%	-13%	12%	50µM*
CN(CCc1ccccc1)C1CCCN(S(=O)(=O)c2cccc(F)c2)C1 (stereo unspecified)	-26%	18%	-2%	-24%	9%	-10%
CCC(=O)Nc1ccc2c(c1)ncn2CCc1ccccc1	-10%	25%	2%	-3%	26%	3%[2.33 µM]
CCC(=O)Nc1nc(N)n(-c2ccccc2)n1	-27%	14%	?	-1%	17%	6%[59 µM]
O=C(Cn1cnc2ccc(Cl)cc2c1=O)NC1CCS(=O)(=O)C1 (stereo unspecified)	-13%	nt	13%	-9%	-5%	-4%
CCNC(=O)C1(C)CCCN1C(=O)c1ccc2c(c1)OCO2 (stereo unspecified)	nt	nt	nt	-2%	nt	nt
Cc1ccc(S(=O)(=O)N2CCOC2CNC(=O)C(=O)NCCCN2CCOCC2)cc1 (stereo unspecified)	-6%	22%	-15%	1%	31%	34%
Cc1ccc(S(=O)(=O)CCC(=O)OCC(=O)c2cc(C)ccc2C)cc1	1%	nt	2%	1%	47%	24%[12.7 µM]
Cc1ccc2c(CNCc3ccc(C)o3)c(C(=O)O)n(Cc3ccc(F)cc3)c2c1	?	nt	50µM*	nt	-5%	?
N#Cc1cc2ccccc2nc1SCc1ccccn1	0%	-21%	27%	-13%	50%	35µM*
SMILES	JMJD2A Tudor inh	Sfp PPTase inh	BAZ2B inh	PLK1 PBD inh	HP1b chromo inh	G9a inh
Cn1c(SCC(=O)NC2CC2)nnc1-c1ccccc1	-16%	20%	-1%	-6%	41%	-6%
COc1cccc(CNC(=O)CCNC(=O)c2ccc(Br)o2)c1	?	16%	-11%	13µM*	-1%	-4%[59 µM]
FC(F)(F)c1cccc(NCc2n[nH]c(=S)n2C2CCCCC2)c1	?	22%	?	-1%	32%	28µM*
CCOc1ccc(CNC(=O)C2CCCN(S(=O)(=O)c3ccc4c(ccn4C)c3)C2)cc1 (stereo unspecified)	-4%	nt	1%	nt	25%[57 µM]	-2%[59 µM]
COc1ccccc1-c1ccc(/C=C2/C=C(C)OC2=O)o1	?	?	?	?	-13%	16µM*
COc1ccc(-n2nc3c(c2NC(=O)C24CC5CC(CC(C5)C2)C4)CS(=O)C3)cc1 (stereo unspecified)	-12%	-13%	-5%	-14%	36%	79µM*
O=c1c2ccccc2nc2oc3ccccc3n12	-13%	?	5%	?	-10%	25µM*
Cc1nc(N)sc1-c1csc(N(C)c2ccc(O)cc2)n1	56µM*	6%	-69%	-9%	-54%	45µM*
COC(=O)C1=C(C(=O)OC)[C@@H]2N(C)c3ccccc3[C@@]23C[C@@H](C(=O)OC)N(S(=O)(=O)c2ccc(C#N)cc2)C3=N1	nt	2%	nt	nt	nt	nt
Cc1cccc(N2C(=O)CC(Sc3ccccc3C(=O)O)C2=O)c1 (stereo unspecified)	45µM*	56µM*	-3%	-23%	38%	?
CCC(C)(C)c1ccc(OCCCC[n+]2cccc(C)c2)c(C(C)(C)CC)c1	-20%	32µM*	-23%	-16%	8%	?
Cc1ccn2c(Nc3ccc4c(c3)OCCO4)c(-c3cccs3)nc2c1	?	nt	25µM*	nt	?	14µM*
CCOC(=O)C1=C(CN2CCN(c3ccc(OC)cc3)CC2)NC(=O)NC1c1ccc(Cl)cc1 (stereo unspecified)	13µM*	nt	nt	nt	?	7.9µM*
O=C(/C=C/c1ccc(Cl)cc1)Nc1nccs1	-20%	8%	-8%	-9%	28%	-2%
CC(C)(CCc1ccccn1)C(=O)CCCc1ccccn1	0%	nt	nt	1%	12%	nt
CCc1ccc(NC(=O)c2ccc(F)c(S(=O)(=O)NCc3ccc(Cl)c(Cl)c3)c2)cc1	-20%	nt	0%	nt	32%	4%[59 µM]
CCOc1cc(/C=C2\CN(C)C/C(=C\c3ccc(O)c(OCC)c3)C2=O)ccc1O	56µM*	-11%	45µM*	-9%	?	35µM*
COc1ccc2c(COC(=O)[C@@H]3CCCN3S(=O)(=O)c3ccc(Cl)cc3)cc(=O)oc2c1	-7%	nt	6%	1%	35%	?
Clc1cccc(OCCOCCN2CCNCC2)c1Cl	-15%	nt	nt	-18%	17%	nt
CC(C)Cc1nnc(NS(=O)(=O)c2ccc([N+](=O)[O-])cc2)s1	-12%	?	?	-18%	61%	3%[0.501 µM]

Screening data as filed in PubChem BioAssay.
